Measured values from PMC7862700, “An all-to-all approach to the identification of sequence-specific readers for epigenetic DNA modifications on cytosine”.

Tests used:
Assay in all cases: DAPPL (digital affinity profiling via proximity ligation, sequencing); 10 mM Tris-HCl pH 7.5, 50 mM NaCl, 1 mM DTT, 4% glycerol, room temperature, 30 min; GST-TFs on glutathione beads, 16-mer random dsDNA library, 0.1% formaldehyde crosslink after washing; high values mean tight binding
[1] = target: T1, FEV (Homo sapiens, UniProt Q99581 1-238); conditions: protein: recombinant; tags: N-terminal GST; dsDNA, one strand shown
T1 sequence: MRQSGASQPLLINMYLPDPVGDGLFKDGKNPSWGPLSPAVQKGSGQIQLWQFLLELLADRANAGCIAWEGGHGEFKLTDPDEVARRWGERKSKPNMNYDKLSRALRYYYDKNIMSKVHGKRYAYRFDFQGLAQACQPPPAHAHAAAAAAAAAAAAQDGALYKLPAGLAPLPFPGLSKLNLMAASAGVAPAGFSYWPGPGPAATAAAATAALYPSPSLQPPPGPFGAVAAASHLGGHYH
How it was run: (§1)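 A tag-only sample was pooled with DNA-barcoded human transcription factors that had been expressed in yeast as GST fusions and captured on glutathione beads. The pools were incubated for 30 min at room temperature with 200 nmole of a random double-stranded 16-mer DNA library in Tris/NaCl/DTT/glycerol buffer, then washed, crosslinked with 0.1% formaldehyde, proximity-ligated (BsaI/T4 ligase, 1 h, 37 °C), PCR-amplified and sequenced on an Illumina NextSeq500. Binding signal is each hexamer's read frequency for a factor divided by its frequency for the tag-only sample.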

[2] = target: ETV5 (Homo sapiens, UniProt P41161 1-510); conditions: protein: recombinant; tags: N-terminal GST; dsDNA, one strand shown
ETV5, sequence (P41161 whole entry): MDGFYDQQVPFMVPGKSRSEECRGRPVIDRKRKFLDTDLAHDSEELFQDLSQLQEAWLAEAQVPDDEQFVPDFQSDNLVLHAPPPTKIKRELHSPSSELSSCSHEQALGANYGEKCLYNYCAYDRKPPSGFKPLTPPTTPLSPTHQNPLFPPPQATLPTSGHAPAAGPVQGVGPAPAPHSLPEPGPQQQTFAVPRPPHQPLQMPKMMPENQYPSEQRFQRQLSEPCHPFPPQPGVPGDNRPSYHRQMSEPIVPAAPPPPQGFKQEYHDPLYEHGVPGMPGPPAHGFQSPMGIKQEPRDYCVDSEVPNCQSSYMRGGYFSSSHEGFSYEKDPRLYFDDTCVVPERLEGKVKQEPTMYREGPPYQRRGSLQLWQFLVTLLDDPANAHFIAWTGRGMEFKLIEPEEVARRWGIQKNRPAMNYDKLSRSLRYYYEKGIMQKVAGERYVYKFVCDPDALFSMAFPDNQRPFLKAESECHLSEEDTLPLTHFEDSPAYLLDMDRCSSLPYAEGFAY
How it was run: as §1

[3] = target: HSF1 (Homo sapiens, UniProt Q00613 1-529); conditions: protein: recombinant; tags: N-terminal GST; chain copies: 3; dsDNA, one strand shown
HSF1, sequence (Q00613 whole entry): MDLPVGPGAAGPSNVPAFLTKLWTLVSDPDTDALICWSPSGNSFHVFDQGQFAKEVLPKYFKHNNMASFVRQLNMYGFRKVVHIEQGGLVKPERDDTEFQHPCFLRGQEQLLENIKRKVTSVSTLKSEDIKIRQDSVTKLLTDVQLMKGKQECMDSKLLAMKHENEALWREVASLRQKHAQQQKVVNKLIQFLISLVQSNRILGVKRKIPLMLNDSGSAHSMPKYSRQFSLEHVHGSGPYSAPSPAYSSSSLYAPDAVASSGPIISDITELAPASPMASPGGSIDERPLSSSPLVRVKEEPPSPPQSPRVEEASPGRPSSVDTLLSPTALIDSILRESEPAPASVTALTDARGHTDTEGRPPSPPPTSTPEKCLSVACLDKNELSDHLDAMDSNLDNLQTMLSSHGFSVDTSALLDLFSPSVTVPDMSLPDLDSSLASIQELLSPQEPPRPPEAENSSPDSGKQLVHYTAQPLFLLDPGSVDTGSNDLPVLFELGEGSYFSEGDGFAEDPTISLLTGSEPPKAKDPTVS
How it was run: as §1

[4] = target: T2, SPIC (Homo sapiens, UniProt Q8N5J4 1-248); conditions: protein: recombinant; tags: N-terminal GST; dsDNA, one strand shown
T2 sequence: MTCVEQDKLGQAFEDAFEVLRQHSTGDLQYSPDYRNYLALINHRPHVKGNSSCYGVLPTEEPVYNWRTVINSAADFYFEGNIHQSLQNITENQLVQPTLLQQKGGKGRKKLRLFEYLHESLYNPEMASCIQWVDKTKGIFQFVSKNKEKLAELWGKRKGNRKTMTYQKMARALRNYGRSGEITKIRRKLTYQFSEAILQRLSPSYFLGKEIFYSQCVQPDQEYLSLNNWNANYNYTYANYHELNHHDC
How it was run: as §1

[5] = target: ELF4 (Homo sapiens, UniProt Q99607 1-663); conditions: protein: recombinant; tags: N-terminal GST; dsDNA, one strand shown
ELF4, sequence (Q99607 whole entry): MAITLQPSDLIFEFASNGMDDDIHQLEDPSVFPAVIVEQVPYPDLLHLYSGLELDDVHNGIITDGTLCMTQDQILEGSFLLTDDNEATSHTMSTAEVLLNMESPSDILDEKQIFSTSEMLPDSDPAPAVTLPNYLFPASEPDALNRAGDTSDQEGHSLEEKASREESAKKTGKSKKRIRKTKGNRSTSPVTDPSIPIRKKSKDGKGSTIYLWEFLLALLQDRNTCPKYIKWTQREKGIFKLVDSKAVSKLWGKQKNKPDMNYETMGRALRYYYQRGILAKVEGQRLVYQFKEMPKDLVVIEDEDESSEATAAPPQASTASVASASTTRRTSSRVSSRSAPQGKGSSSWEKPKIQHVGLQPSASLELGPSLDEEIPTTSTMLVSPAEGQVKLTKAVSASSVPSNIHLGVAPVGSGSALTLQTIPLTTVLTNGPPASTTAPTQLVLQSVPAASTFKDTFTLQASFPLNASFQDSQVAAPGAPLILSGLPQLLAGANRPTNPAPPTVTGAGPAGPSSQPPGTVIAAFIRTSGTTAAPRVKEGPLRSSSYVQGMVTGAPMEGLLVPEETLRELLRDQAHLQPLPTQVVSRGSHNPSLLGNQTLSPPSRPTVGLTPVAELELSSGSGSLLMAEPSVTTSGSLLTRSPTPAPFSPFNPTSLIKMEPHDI
How it was run: as §1

[6] = target: T3, ELK4 (Homo sapiens, UniProt P28324-2 1-405); conditions: protein: recombinant; tags: N-terminal GST; dsDNA, one strand shown
T3 sequence: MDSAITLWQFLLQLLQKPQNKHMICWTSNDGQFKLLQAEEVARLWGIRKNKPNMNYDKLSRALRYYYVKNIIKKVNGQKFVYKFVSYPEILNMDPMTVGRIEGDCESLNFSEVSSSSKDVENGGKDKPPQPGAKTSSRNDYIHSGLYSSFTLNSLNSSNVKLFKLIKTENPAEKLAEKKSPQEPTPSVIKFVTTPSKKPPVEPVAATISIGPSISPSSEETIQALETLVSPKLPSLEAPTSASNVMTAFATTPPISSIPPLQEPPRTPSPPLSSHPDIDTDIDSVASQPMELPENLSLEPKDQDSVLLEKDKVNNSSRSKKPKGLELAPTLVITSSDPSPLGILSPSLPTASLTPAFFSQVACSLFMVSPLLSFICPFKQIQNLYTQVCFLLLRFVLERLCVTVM
How it was run: as §1

[7] = target: T4, ETV2 (Homo sapiens, UniProt O00321 1-342); conditions: protein: recombinant; tags: N-terminal GST; dsDNA, one strand shown
T4 sequence: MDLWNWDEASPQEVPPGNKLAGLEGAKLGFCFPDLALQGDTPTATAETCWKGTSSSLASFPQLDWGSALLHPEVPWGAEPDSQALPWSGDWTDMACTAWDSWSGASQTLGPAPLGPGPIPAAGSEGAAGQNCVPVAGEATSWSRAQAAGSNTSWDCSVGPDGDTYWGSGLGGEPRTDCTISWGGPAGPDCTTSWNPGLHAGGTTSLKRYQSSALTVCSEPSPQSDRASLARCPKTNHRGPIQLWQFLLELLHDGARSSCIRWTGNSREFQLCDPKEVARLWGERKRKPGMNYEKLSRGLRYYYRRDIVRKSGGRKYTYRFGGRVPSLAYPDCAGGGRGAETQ
How it was run: as §1

[8] = target: T5, ELF3 (Homo sapiens, UniProt P78545 1-371); conditions: protein: recombinant; tags: N-terminal GST; dsDNA, one strand shown
T5 sequence: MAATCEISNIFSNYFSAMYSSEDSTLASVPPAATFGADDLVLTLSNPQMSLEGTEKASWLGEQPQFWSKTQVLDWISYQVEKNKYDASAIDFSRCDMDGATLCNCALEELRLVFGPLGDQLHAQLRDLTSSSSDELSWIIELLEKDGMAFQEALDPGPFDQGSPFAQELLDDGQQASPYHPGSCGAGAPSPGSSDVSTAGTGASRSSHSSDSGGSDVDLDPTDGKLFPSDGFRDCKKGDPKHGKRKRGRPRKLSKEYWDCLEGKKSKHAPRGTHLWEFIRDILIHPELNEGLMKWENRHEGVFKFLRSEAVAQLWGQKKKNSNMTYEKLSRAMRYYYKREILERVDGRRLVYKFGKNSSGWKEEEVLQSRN
How it was run: as §1

[9] = target: CRX (Homo sapiens, UniProt O43186 1-299); conditions: protein: recombinant; tags: N-terminal GST; dsDNA, one strand shown
CRX, sequence (O43186 whole entry): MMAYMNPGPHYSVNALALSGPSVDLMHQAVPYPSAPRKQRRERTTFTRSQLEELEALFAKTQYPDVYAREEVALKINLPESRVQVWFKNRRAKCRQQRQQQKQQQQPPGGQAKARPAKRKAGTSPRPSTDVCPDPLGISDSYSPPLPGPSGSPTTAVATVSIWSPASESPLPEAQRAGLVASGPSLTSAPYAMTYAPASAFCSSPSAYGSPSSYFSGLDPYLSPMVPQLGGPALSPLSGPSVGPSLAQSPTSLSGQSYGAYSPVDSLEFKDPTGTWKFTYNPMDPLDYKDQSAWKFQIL
How it was run: as §1

[10] = target: ETV1 (Homo sapiens, UniProt P50549 1-477); conditions: protein: recombinant; tags: N-terminal GST; dsDNA, one strand shown
ETV1, sequence (P50549 whole entry): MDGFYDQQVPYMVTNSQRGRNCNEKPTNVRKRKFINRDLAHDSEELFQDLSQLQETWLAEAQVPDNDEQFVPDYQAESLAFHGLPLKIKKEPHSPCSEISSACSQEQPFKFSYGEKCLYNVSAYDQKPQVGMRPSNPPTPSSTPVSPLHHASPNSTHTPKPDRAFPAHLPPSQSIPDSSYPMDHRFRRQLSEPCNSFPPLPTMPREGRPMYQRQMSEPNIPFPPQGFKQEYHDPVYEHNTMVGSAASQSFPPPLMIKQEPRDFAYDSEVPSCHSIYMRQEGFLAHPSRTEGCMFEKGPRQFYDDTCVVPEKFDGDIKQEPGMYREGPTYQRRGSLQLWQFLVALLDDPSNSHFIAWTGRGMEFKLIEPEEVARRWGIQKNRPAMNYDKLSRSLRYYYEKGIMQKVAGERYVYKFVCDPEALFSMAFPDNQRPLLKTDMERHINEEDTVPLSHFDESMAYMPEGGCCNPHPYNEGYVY
How it was run: as §1

[11] = target: T6, ERF (Homo sapiens, UniProt P50548 1-548); conditions: protein: recombinant; tags: N-terminal GST; dsDNA, one strand shown
T6 sequence: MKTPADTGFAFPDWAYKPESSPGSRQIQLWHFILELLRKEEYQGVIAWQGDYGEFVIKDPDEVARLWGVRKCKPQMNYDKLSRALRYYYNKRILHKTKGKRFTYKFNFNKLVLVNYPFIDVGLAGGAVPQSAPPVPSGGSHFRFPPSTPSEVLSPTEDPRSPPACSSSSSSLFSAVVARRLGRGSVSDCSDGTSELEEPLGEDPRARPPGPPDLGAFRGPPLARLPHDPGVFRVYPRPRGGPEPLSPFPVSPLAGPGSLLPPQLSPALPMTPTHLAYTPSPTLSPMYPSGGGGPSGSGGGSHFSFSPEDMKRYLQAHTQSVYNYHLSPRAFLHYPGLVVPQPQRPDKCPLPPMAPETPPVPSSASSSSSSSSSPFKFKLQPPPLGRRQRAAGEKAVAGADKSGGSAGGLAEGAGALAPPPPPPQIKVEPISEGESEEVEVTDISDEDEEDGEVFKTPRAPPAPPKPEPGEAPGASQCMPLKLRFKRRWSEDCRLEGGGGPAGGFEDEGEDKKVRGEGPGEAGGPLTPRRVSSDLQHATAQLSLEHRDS
How it was run: as §1

[12] = target: T7, ETV3L (Homo sapiens, UniProt Q6ZN32 1-361); conditions: protein: recombinant; tags: N-terminal GST; dsDNA, one strand shown
T7 sequence: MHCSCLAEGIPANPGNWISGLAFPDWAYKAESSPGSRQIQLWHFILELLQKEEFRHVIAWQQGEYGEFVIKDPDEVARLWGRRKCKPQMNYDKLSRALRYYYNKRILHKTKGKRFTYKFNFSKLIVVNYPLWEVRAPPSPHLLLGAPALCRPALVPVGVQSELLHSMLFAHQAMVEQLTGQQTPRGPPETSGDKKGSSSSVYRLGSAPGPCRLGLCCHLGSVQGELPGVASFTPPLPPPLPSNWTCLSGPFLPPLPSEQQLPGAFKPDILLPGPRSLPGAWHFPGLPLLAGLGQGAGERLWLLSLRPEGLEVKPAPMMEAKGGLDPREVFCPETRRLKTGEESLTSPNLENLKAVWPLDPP
How it was run: as §1

[13] = target: T8, ETS2 (Homo sapiens, UniProt P15036 1-469); conditions: protein: recombinant; tags: N-terminal GST; dsDNA, one strand shown
T8 sequence: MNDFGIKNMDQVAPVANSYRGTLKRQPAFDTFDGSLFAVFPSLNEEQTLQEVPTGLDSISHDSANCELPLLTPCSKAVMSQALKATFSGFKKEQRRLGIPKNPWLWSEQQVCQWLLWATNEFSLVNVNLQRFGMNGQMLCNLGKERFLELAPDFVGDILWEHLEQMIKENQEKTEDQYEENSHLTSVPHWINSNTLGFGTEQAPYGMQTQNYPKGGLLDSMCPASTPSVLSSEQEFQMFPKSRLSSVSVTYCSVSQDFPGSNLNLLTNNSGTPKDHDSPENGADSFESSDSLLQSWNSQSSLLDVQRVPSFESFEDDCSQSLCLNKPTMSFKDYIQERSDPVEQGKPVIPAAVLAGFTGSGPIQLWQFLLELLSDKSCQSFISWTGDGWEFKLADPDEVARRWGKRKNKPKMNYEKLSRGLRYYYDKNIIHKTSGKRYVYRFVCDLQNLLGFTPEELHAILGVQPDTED
How it was run: as §1

[14] = target: T9, SPDEF (Homo sapiens, UniProt O95238 1-335); conditions: protein: recombinant; tags: N-terminal GST; dsDNA, one strand shown
T9 sequence: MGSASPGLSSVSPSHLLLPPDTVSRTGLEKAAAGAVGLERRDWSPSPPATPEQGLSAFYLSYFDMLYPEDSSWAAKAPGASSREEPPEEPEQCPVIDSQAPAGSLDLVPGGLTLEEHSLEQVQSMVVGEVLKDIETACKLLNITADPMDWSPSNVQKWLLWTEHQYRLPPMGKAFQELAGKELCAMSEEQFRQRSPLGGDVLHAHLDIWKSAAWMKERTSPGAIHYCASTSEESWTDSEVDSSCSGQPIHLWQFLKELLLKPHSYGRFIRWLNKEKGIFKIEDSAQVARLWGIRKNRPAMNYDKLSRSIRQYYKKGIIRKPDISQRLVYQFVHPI
How it was run: as §1

[15] = target: T10, ETV7 (Homo sapiens, UniProt Q9Y603 1-341); conditions: protein: recombinant; tags: N-terminal GST; dsDNA, one strand shown
T10 sequence: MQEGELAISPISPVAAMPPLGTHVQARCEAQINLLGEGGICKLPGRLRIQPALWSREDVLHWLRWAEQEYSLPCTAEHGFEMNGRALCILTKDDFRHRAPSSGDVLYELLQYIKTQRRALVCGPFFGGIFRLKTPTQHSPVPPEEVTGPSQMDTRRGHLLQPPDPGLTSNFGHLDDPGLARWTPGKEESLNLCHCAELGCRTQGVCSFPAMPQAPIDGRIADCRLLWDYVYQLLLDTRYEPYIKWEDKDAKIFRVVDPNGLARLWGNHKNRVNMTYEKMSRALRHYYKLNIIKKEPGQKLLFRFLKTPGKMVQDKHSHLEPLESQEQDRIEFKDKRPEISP
How it was run: as §1

[16] = target: T11, ELF5 (Homo sapiens, UniProt Q9UKW6-2 1-255); conditions: protein: recombinant; tags: N-terminal GST; dsDNA, one strand shown
T11 sequence: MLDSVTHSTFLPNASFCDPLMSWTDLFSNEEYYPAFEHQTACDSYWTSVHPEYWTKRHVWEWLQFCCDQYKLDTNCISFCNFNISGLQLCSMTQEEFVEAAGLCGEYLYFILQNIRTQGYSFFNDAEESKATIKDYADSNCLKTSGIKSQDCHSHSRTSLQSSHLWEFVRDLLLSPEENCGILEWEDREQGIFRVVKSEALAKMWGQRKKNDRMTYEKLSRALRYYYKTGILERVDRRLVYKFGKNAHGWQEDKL
How it was run: as §1

[17] = target: T12, ETV3 (Homo sapiens, UniProt P41162-2 1-143); conditions: protein: recombinant; tags: N-terminal GST; dsDNA, one strand shown
T12 sequence: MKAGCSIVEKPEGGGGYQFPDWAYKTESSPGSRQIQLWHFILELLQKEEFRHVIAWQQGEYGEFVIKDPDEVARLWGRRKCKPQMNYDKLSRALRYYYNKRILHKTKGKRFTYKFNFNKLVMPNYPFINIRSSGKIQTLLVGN
How it was run: as §1

[18] = target: ETV6 (Homo sapiens, UniProt P41212 1-452); conditions: protein: recombinant; tags: N-terminal GST; dsDNA, one strand shown
ETV6, sequence (P41212 whole entry): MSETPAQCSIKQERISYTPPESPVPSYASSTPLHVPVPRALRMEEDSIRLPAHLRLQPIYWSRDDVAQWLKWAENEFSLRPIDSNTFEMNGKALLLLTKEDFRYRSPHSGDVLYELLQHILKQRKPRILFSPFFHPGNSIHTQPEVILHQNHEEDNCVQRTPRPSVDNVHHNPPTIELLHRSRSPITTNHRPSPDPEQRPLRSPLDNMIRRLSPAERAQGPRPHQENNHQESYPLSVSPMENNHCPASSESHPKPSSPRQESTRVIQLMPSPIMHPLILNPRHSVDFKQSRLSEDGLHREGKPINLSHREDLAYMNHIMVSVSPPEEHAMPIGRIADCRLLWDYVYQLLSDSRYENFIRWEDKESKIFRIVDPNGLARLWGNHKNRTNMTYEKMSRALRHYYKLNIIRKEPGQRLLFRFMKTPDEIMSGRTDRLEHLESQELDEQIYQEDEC
How it was run: as §1

GAAATT
binding signal [1]: 1.25 fold enrichment (6-mer frequency, TF over GST control) | binding signal [2]: 1.36 fold enrichment (6-mer frequency, TF over GST control) | binding signal [3]: 1.48 fold enrichment (6-mer frequency, TF over GST control) | binding signal [4]: 1.2 fold enrichment (6-mer frequency, TF over GST control) | binding signal [5]: 1.27 fold enrichment (6-mer frequency, TF over GST control) | binding signal [6]: 1.17 fold enrichment (6-mer frequency, TF over GST control) | binding signal [7]: 1.23 fold enrichment (6-mer frequency, TF over GST control) | binding signal [8]: 1.44 fold enrichment (6-mer frequency, TF over GST control) | binding signal [9]: 1.08 fold enrichment (6-mer frequency, TF over GST control) | binding signal [10]: 1.28 fold enrichment (6-mer frequency, TF over GST control) | binding signal [11]: 1.36 fold enrichment (6-mer frequency, TF over GST control) | binding signal [12]: 1.34 fold enrichment (6-mer frequency, TF over GST control) | binding signal [13]: 1.35 fold enrichment (6-mer frequency, TF over GST control) | binding signal [14]: 1.25 fold enrichment (6-mer frequency, TF over GST control) | binding signal [15]: 1.2 fold enrichment (6-mer frequency, TF over GST control) | binding signal [16]: 1.51 fold enrichment (6-mer frequency, TF over GST control) | binding signal [17]: 1.32 fold enrichment (6-mer frequency, TF over GST control) | binding signal [18]: 1.41 fold enrichment (6-mer frequency, TF over GST control)
